Usually AC50 stands for the concentration at which the activity in the assay is half-maximal.

“And” between values parts separate entries of the source, which are not always exact repeats. Equal entries are not always repeated. Results filed as inconclusive are left out. Some compounds were tested as several samples or in several runs, with calls that do not always agree. The source made the active and inactive calls. Rule for the calls, unless noted: active = hit-call score of the fitted dose curve at least 0.9, where 1 is the maximum; inconclusive = response in the unintended direction; inactive = score below 0.9.

Assay [1] can be described thus: TOX21_p53_BLA_p2_viability: Viability Assessment in the Tox21 HCT-116 p53 Agonism Beta-lactamase Assay, Phase 2 (AID 2283591).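 Note: compound exposure lasted 16 h at 37 °C; actives lower the ATP signal meaning cytotoxicity.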 The method, boiled down: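 Cytotoxicity readout: CellTiter-Glo ATP luminescence, 30 min at room temperature, after the beta-lactamase read. Cells were HCT116 exposed 16 h at 37C to compounds pin-transferred at 217-fold dilution from DMSO stocks.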

Assay [2] has as its target Cellular tumor antigen p53 (Homo sapiens) (UniProt P04637). Kind of assay: TOX21_p53_BLA_p2_ratio: Tox21 HCT-116 p53 Agonism Beta-lactamase Assay, Ratio, Phase 2 (AID 2283592). The method, boiled down: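 In this cell-based reporter format, HCT116 cells were dosed with chemicals delivered from DMSO by 217-fold dilution and incubated 16 h at 37C. Emission at 460 and 530 nm after 2 h CCF4-AM loading provided the ratio, fitted upward versus DMSO.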

A short description of assay [3]: TOX21_p53_BLA_p3_viability: Viability Assessment in the Tox21 HCT-116 p53 Agonism Beta-lactamase Assay, Phase 3 (AID 2283593).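 Note: cells exposed to compound for 16 h before reading.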 The method, boiled down: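 Cellular ATP was quantified by CellTiter-Glo luminescence, read after 30 min at room temperature. Beforehand, HCT116 cells (4000/well) received compound 5 h post-seeding, 217-fold diluted from DMSO, then incubated 16 h at 37C.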

Assay [4] can be described thus: TOX21_p53_BLA_p4_viability: Viability Assessment in the Tox21 HCT-116 p53 Agonism Beta-lactamase Assay, Phase 4 (AID 2283597).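 Note: hits lower the luminescence signal meaning cytotoxicity.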 The method, boiled down: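 We seeded HCT116 p53 reporter cells at 4000/well and waited 5 h. We then added compounds in DMSO at a 217-fold dilution and incubated for 16 h. Viability was read as CellTiter-Glo luminescence after 30 min at RT.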

In assay [5] the target is Cellular tumor antigen p53 (Homo sapiens) (UniProt P04637). Kind of assay: TOX21_p53_BLA_p5_ratio: Tox21 HCT-116 p53 Agonism Beta-lactamase Assay, Ratio, Phase 5 (AID 2283599). The method, boiled down:
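Beta-lactamase reporter ratio (blue 460 nm over green 530 nm, 405 nm excitation) after 2 h CCF4-AM loading, in HCT-116 cells exposed 16 h at 37 C to compounds pinned at 217-fold dilution. Increases relative to DMSO baseline scored.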

Assay [6] can be described thus: TOX21_p53_BLA_p5_viability: Viability Assessment in the Tox21 HCT-116 p53 Agonism Beta-lactamase Assay, Phase 5 (AID 2283600). The method, boiled down: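 Compounds, pinned from DMSO at 217-fold dilution, were left on the cells for 16 h. The viability endpoint was ATP content measured by CellTiter-Glo luminescence, where falling signal reflects cytotoxicity.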
Assay [7] has as its target Cellular tumor antigen p53 (Homo sapiens) (UniProt P04637). Kind of assay: TOX21_p53_BLA_p4_ratio: Tox21 HCT-116 p53 Agonism Beta-lactamase Assay, Ratio, Phase 4 (AID 2283601). The method, boiled down: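 Signal is the blue/green (460nm/530nm) ratio of cleaved versus uncleaved CCF4-AM substrate, read after 2 h substrate loading. Cells were HCT116 carrying the p53-responsive beta-lactamase reporter, dosed 16 h at 37C, 5% CO2; CellTiter-Glo measured in parallel.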

In assay [8] the target is bovine Estrogen Receptor (ER), ESR1 (gene 407238) (UniProt P49884). Kind of assay: NVS_NR_bER: NovaScreen (NVS) Nuclear Receptor Binding Assay for bovine Estrogen Receptor (ER) (AID 2283345).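 Note: actives lower the bound radioligand count which means they displace the ER ligand.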 The method, boiled down: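 Bovine uterine membranes; tritiated or iodinated radioligand; competitive displacement; 18 h; scintillation read; DMSO negative control; 25 uM duplicates, then concentration series for actives.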
bovine Estrogen Receptor (ER), ESR1 (gene 407238), sequence (P49884 whole entry, looked up): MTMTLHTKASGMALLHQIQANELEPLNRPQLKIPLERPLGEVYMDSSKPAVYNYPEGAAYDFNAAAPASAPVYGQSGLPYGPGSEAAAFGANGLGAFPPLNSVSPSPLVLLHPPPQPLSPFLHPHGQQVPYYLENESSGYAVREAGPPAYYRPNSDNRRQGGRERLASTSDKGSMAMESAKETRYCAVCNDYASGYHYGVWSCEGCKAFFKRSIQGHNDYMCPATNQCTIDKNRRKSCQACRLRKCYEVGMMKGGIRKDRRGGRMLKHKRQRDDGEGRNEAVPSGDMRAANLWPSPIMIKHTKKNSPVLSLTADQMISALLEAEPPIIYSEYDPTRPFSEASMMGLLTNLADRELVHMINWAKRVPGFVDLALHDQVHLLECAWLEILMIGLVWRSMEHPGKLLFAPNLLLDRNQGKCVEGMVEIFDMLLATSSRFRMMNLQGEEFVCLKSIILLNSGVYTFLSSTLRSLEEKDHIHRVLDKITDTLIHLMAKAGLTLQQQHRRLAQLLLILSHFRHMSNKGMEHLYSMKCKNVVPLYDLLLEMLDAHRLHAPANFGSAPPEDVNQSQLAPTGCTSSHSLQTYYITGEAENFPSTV

In assay [9] the target is Estrogen receptor (Homo sapiens) (UniProt P03372). Kind of assay: NVS_NR_hER: NovaScreen (NVS) Nuclear Receptor Binding Assay for human Estrogen Receptor (ER) (AID 2283348). The method, boiled down: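 Scintillation signal from bound radioligand was measured 18 hours after chemical addition to cell-free MCF7 protein extracts, with DMSO as baseline. Activity was scored as signal loss; compounds ran first at 25 uM in duplicate.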
Estrogen receptor (Homo sapiens), sequence (P03372 whole entry, looked up): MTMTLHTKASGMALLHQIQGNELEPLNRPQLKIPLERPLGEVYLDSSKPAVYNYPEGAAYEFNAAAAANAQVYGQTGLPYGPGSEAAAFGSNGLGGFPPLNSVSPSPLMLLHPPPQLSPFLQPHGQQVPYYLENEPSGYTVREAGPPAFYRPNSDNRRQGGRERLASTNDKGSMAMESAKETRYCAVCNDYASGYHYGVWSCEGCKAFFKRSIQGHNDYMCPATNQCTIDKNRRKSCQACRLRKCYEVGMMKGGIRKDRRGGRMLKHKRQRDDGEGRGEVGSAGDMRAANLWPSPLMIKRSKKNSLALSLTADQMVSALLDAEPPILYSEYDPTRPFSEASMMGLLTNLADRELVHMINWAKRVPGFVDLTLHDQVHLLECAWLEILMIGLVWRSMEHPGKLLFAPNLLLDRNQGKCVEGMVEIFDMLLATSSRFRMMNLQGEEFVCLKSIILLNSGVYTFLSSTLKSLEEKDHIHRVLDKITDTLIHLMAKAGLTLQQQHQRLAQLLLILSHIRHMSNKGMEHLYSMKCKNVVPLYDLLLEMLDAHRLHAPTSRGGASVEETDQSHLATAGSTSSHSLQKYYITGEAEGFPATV

The nature of assay [10]: CCTE_Harrill_HTTr_Viability_MCF7: CCTE's 6-hour Cell Viability Assessment for the High-Throughput Transcriptomics (HTTr) Platform, in MCF-7 cells cultured in DMEM + 10% fetal bovine serum, Harrill Lab (AID 2284010; active = hit-call score of the fitted dose curve at least 0.9, where 1 is the maximum; inactive = score below 0.9). The method, boiled down: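 Membrane integrity was scored by high-content imaging of propidium iodide dye exclusion after a 6 h exposure across an eight-point dilution series. Data were fitted bidirectionally relative to DMSO as negative control and baseline.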

Assay [11] in a line: CCTE_Harrill_HTTr_Apoptosis_MCF7: CCTE's 6-hour Apoptosis Assessment for the High-Throughput Transcriptomics (HTTr) Platform, in MCF-7 cells cultured in DMEM + 10% fetal bovine serum, Harrill Lab (AID 2284011; active = hit-call score of the fitted dose curve at least 0.9, where 1 is the maximum; inactive = score below 0.9). The method, boiled down:
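Read-out: CellEvent Caspase 3/7 Green signal by high content imaging, gain-of-signal indicating apoptosis. MCF-7 cells, DMEM + 10% FBS, eight-point dilution series, 6 h exposure. Curves fitted bidirectionally relative to DMSO negative control.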

The target in assay [12] is Cellular tumor antigen p53 (Homo sapiens) (UniProt P04637). Kind of assay: TOX21_p53_BLA_p3_ratio: Tox21 HCT-116 p53 Agonism Beta-lactamase Assay, Ratio, Phase 3 (AID 2283596). The method, boiled down:
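HCT116 p53-bla cells (4000/well) given compound in DMSO (217-fold dilution) after 5 h, incubated 16 h at 37C. CCF4-AM substrate 2 h at room temperature; 460/530 nm emission ratio, gain fitted against DMSO.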

Cellular tumor antigen p53 (Homo sapiens), sequence (P04637 whole entry, looked up): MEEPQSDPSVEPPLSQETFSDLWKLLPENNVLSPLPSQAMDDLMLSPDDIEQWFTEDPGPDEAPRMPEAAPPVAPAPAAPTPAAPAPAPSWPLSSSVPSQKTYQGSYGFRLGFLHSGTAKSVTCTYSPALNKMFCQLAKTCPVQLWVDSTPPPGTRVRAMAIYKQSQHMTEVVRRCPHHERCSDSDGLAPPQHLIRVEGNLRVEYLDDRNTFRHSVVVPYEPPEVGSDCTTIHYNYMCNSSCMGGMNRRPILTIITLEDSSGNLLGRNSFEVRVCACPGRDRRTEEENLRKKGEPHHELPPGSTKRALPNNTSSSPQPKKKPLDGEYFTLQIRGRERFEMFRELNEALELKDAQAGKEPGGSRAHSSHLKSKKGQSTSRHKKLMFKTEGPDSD

Take `CC(=O)Oc1ccccc1C(=O)Nc1ncc([N+](=O)[O-])s1`: the AC50 was 10.7 µM (active) in assay [1]; 2.61 µM (active) and 14.1 µM (active) in [2]; 4.46 µM (active) and 6.54 µM (active) in assay [3]; 12.7 µM (active) in assay [4]; 3.18 µM (active) and 22.4 µM (active) in [5]; 10.7 µM (active) in assay [6]. Moreover, the half-maximal activity concentration (AC50) in assay [7] is 5.33 µM (active). The outcome in assay [1], in assay [4], in assay [6] and in assay [7] was inactive.

Regarding `Oc1ccc2c(c1)Cc1ccccc1-2`, the AC50 in [8] is 36.3 µM (active); in assay [9], 25 µM (active). For the same compound, the result in assay [10] and in assay [11] was inactive.

Take `CCC(=O)C(=O)CC`: the compound was classed as inactive in assay [8], in assay [1], in assay [2], in assay [3], in assay [12] and in assay [4]. Besides, the outcome in [5], in assay [6] and in [7] was inactive.

In the case of `C=C1CC[C@H](O)C/C1=C/C=C1\CCC[C@]2(C)[C@@H]([C@H](C)CCCC(C)C)CC[C@@H]12`, the half-maximal activity concentration (AC50) is 77.7 µM (active) in assay [1]; 63.2 µM (active) and 34.4 µM (active) in assay [3]; 45.7 µM (active) and 37.2 µM (active) in assay [4]; 73.6 µM (active) in assay [6]; 76.7 µM (active) in assay [7]. In addition, the call in assay [1], in [2], in assay [12], in assay [5], in [6] and in assay [7] was inactive.

With `C[C@@H]1[C@H](O)[C@@H](C)/C=C/C=C/C=C/C=C/C=C/C=C/C=C/[C@H](O[C@@H]2O[C@H](C)[C@@H](O)[C@H](N)[C@@H]2O)C[C@@H]2O[C@](O)(C[C@@H](O)C[C@@H](O)[C@H](O)CC[C@@H](O)C[C@@H](O)CC(=O)O[C@H]1C)C[C@H](O)[C@H]2C(=O)O`, the AC50 in assay [1] is 72.4 µM (active). The call in assay [1], in [2], in assay [3], in assay [12], in assay [4] and in assay [5] was inactive. The result in [6], in [7], in assay [10] and in assay [11] was inactive.

Take `CC(=O)CCc1ccc(OC(C)=O)cc1`: the compound was classed as inactive in assay [9], in [1], in [2], in assay [3], in assay [4] and in [5]. Further, in assay [7], the outcome was inactive.

Turning to `C=CCN1CCc2nc(N)sc2CC1`, the call in assay [1] and in [2] was inactive.

Take `SC1CCCC1`: the compound was called inactive in assay [9].

Take `CCCCCCCCCCCCN(CCO)CCO`: the result in assay [8] was inactive. Besides, the half-maximal activity concentration (AC50) in assay [1] is 69.7 µM (active); in [2], 46.9 µM (active); in [3] it was 64.3 µM (active); in assay [12], 49.2 µM (active); in assay [4], 53.4 µM (active); in assay [5], 75.6 µM (active). The AC50 is 59.3 µM (active) in [6] and 69.1 µM (active) in assay [7].

With `C[C@H](CCC(=O)O)[C@H]1CC[C@H]2[C@@H]3CC[C@@H]4C[C@H](O)CC[C@]4(C)[C@H]3C[C@H](O)[C@]12C`, the half-maximal activity concentration (AC50) in [1] was 80.9 µM (active); in assay [2] it was 85.4 µM (active); in [3] it was 73.6 µM (active); in assay [12], 87.3 µM (active); in [4], 75.1 µM (active) and 36.4 µM (active); in [5], 86.7 µM (active). The AC50 in assay [6] is 84.4 µM (active). Besides, the outcome in assay [1], in [2], in assay [3], in [12], in [5] and in assay [6] was inactive.

Regarding `Cc1cc(Br)ccc1NC(=O)CCl`, the call in [9] was inactive. For the same compound, the half-maximal activity concentration (AC50) in [1] is 69.3 µM (active); in assay [2], 23.2 µM (active); in [3] it was 46.1 µM (active); in [12] it was 13.3 µM (active); in [4] it was 58.3 µM (active); in [5] it was 13.3 µM (active). Also, the AC50 in assay [6] was 46.1 µM (active); in assay [7], 25.3 µM (active).

As for `CC(O)(c1ccc(Cl)cc1)c1ccc(Cl)cc1`, the compound was classed as inactive in assay [8], in [9], in [1], in [3], in assay [12] and in assay [4]. The result in assay [5] and in assay [7] was inactive.

Values taken from PubChem BioAssay (EPA / NIEHS).
